In the library only some 6.9% were active in any assay of this set; here they are far more common.
Cy5 interf NS3h: counter-screen for HCV NS3 helicase inhibitors: fluorescence interference | fluorescence interference ratio at 100 µM | Cy5-dT15 DNA with NS3h; actives lie on both sides; signal over control mean, under 1 quenches | 16,000 tested, 6% active | AID 720488;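 active means compound fluorescence over control fluorescence at most 0.8, a quencher, or at least a set upper limit, an enhancer; inactive means ratio between 0.8 and the set upper limit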
NS3h inh CB: blocks HCV NS3 helicase binding to DNA; 16,000 tested, 1.6% active; NS3h Cy5-dT15 DNA binding, fluorescence polarization; inhibition, % at 100 µM;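 active means inhibition above the average over every tested compound plus 3 SD, cut at about 40% in these data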
HCV NS3h conf: hepatitis C NS3 helicase inhibition, confirmation. NS3h binding to Cy5-dT15 DNA, fluorescence polarization. 240 tested, 20% active. shares compounds with NS3h inh CB. inhibition, % at 100 µM. AID 720485;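 active means percent inhibition of 50% or more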
SSB FP counter: disrupts E. coli SSB binding to DNA in counter-screen. shares compounds with NS3h inh CB. E. coli SSB binding Cy5-dT15, fluorescence polarization. inhibition, % at 100 µM. 240 tested, 40% active;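 active means inhibition of at least 50%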;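 further: displacers lower Cy5 polarization so higher inhibition means more SSB displaced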
Target sequence (P0AGE0 whole entry, looked up): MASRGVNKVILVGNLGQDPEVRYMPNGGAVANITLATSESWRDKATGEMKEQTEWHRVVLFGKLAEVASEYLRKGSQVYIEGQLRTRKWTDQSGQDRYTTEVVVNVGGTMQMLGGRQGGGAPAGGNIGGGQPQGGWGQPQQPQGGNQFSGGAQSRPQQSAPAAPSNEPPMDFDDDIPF
Cy5 SSB interf: Cy5 fluorescence interference in NS3h counter-screen | AID 720487 | Cy5-dT15/E. coli SSB fluorescence interference; actives lie on both sides | fluorescence interference ratio at 100 µM | shares compounds with NS3h inh CB | 240 tested, 8% active;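 active means fluorescence interference ratio at or above 1.2, signal boosting, or at or below 0.8, signal quenching; inactive means ratio between 0.8 and 1.2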
Cy5 fluor confirm: Cy5 fluorescence interference, confirmation counter-screen; shares compounds with NS3h inh CB; Cy5-dT15 DNA/NS3h fluorescence interference counterscreen; fluorescence interference ratio at 100 µM, hits read low; 240 tested, 44% active; AID 720489;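 active means fluorescence interference ratio at or below 0.8 quencher or at or above a set limitenhancer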
Numbers stand for hits; – = inactive.

SMILES | Cy5 interf NS3h | NS3h inh CB | others
CCc1cccc(NC2(c3ccccc3)C(=O)c3ccccc3C2=O)c1 | 0.76 | 69 | HCV NS3h conf=–;SSB FP counter=–;Cy5 SSB interf=–;Cy5 fluor confirm=–
COc1nsnc1NS(=O)(=O)c1ccc(NC(=S)NC(=O)c2sc3cc(F)ccc3c2Cl)cc1 | – | 94 | HCV NS3h conf=–;SSB FP counter=–;Cy5 SSB interf=–;Cy5 fluor confirm=0.76
O=C(O)/C=C/c1cccc(NS(=O)(=O)c2ccccc2)c1 | – | –
O=C1ON=C(c2ccccc2)/C1=C\c1ccc(OCc2ccccc2)cc1 | – | – | HCV NS3h conf=–;SSB FP counter=–;Cy5 SSB interf=–;Cy5 fluor confirm=0.75
CC(=O)NC(=O)c1ccccc1OCc1ccc([N+](=O)[O-])cc1 | – | –
O=C1C=CC(=O)N1c1ccc(OC(F)F)cc1 | – | 46 | HCV NS3h conf=–;SSB FP counter=–;Cy5 SSB interf=–;Cy5 fluor confirm=–
Cc1cc(C=C2C(=O)N(C)C(=O)N(C)C2=O)c(C)n1C | – | –
Cc1ccc(/C=C/C(=O)NC(=S)Nc2ccc(S(N)(=O)=O)cc2)cc1 | – | –
O=C1/C(=C/c2ccc(Br)o2)SC(=S)N1c1cccc(C(F)(F)F)c1 | – | –
Cc1ccc2[nH]c(O)c(N=NC(=O)c3cc4ccccc4nc3C)c2c1 | – | –
CN(C)/C=C\C=C\C(=O)C1C2CC3CC(C2)CC1C3 (stereo unspecified) | – | –
Cc1ccc(-c2ccc(/C=C(/C#N)C(=O)Nc3ccc(F)cc3)o2)c(Br)c1 | – | –
COc1ccccc1-n1cnc2cc(Nc3nnc(C)c4ccccc34)ccc21 | – | –
CN(C)c1ccc(P(=O)(c2ccc(N(C)C)cc2)c2ccc(N(C)C)cc2)cc1 | – | –
O=C1NC(=S)N(c2ccccc2)C(=O)/C1=C/c1ccc(-c2ccc(Cl)c(C(=O)O)c2)o1 | – | 93 | HCV NS3h conf=–;SSB FP counter=90;Cy5 SSB interf=–;Cy5 fluor confirm=0.78
CC(=O)Nc1ccc(NC(=O)c2ccc(Cl)c(Cl)c2)cc1 | 1.2 | –
CC(=O)COc1ccc2c(oc(=O)c3ccccc32)c1C | – | – | HCV NS3h conf=–;SSB FP counter=–;Cy5 SSB interf=–;Cy5 fluor confirm=0.71
O=C(CSc1ncn(-c2ccccc2)n1)c1ccc(Br)cc1 | – | –
Cc1c(C(=O)O/N=C(/N)c2ccc(Br)cc2)cccc1[N+](=O)[O-] | – | –
COc1ccc(N2C(=O)/C(=C\c3ccsc3)SC2=S)cc1 | – | –
Cc1cc(/C=C2\C(=O)NC(=S)N(c3ccc(Br)cc3)C2=O)c(C)n1C | – | –
O=C(Cc1ccc(Cl)cc1)NCCN1CCOCC1 | – | –
Cc1ccc(C2=C/C(=C/c3ccc(-c4ccc([N+](=O)[O-])cc4)o3)C(=O)O2)cc1 | – | –
Cc1ccc(N2C(=O)/C(=C\c3ccc(-c4ccc(Cl)c(C(=O)O)c4)o3)C(=O)NC2=S)cc1 | – | 83 | HCV NS3h conf=–;SSB FP counter=94;Cy5 SSB interf=–;Cy5 fluor confirm=0.73
O=[N+]([O-])c1cccc(S(=O)(=O)NCc2ccc(Cl)cc2)c1 | – | –
SMILES | Cy5 interf NS3h | NS3h inh CB | others
CC(=O)c1ccc(NC(=S)NC(=O)/C=C/c2ccccc2)cc1 | – | –
COc1ccc(OC)c(CN2CCN(Cc3ccc(C)cc3)CC2)c1 | – | –
C=C(C)C(=O)Oc1ccc(N2C(=O)C=CC2=O)cc1 | – | 81 | HCV NS3h conf=55;SSB FP counter=–;Cy5 SSB interf=–;Cy5 fluor confirm=–
CCCC(O)=C1C(=O)CC(C)(C)CC1=Nc1cccc2ccccc12 | – | –
COc1cc(/C=C2\C(=O)NN(c3ccccc3)C2=O)ccc1OCC(=O)O | – | –
O=C(Nc1ccccc1)Nc1nnc(Cc2cccc(Br)c2)s1 | – | –
O=C1NN(c2ccc(Cl)cc2)C(=O)/C1=C\c1ccc(-c2cccc(C(=O)O)c2)o1 | – | 55 | HCV NS3h conf=–;SSB FP counter=61;Cy5 SSB interf=–;Cy5 fluor confirm=0.73
COc1ccc(-c2cc(-c3ccccc3)n[nH]2)c(O)c1 | 1.3 | 43 | HCV NS3h conf=–;SSB FP counter=–;Cy5 SSB interf=–;Cy5 fluor confirm=0.73
CCCOc1cccc(C(=O)Nc2cc3nn(-c4ccccc4)nc3cc2C)c1 | – | –
COc1ccc(Cl)cc1NC(=O)c1ccc(Cl)c(Cl)c1 | – | –
O=C1C(=Cc2ccccc2)C(=O)c2ccccc21 | – | 46 | HCV NS3h conf=–;SSB FP counter=–;Cy5 SSB interf=–;Cy5 fluor confirm=0.78
Cc1nc(NC(=O)c2ccccc2)sc1-c1csc(Nc2cccc(C(=O)O)c2)n1 | 0.8 | – | HCV NS3h conf=–;SSB FP counter=–;Cy5 SSB interf=–;Cy5 fluor confirm=0.73
Cc1cc(C(=O)O)ccc1-n1c(C)ccc1C | 1.4 | 101 | HCV NS3h conf=100;SSB FP counter=108;Cy5 SSB interf=–;Cy5 fluor confirm=–
O=C(CC(c1ccccc1)c1ccccc1)Nc1ccc(Cl)cn1 | 0.66 | –
CC(=O)c1sc(NC(=O)c2ccc([N+](=O)[O-])s2)nc1-c1ccccc1 | – | –
CCCC(=O)N1CCN(c2ccc(C(=O)c3ccc(C)c(C)c3)cc2F)CC1 | – | –
CSc1ccccc1N1C(=O)C=CC1=O | – | – | HCV NS3h conf=–;SSB FP counter=–;Cy5 SSB interf=–;Cy5 fluor confirm=0.75

From PubChem
